The whole screen tested about 48,000 compounds, of which about 13,000 (27%) showed an effect of 50% or more. The list shows a part of the results.
Each compound was assayed on Wolbachia pipientis (assay: Anti-Wolbachia Cell-Based Screen). Conditions: 5 µM.
Assay type: functional
Design: scale not given: in the data most compounds retested in dose-response had high values

Row | Structure (SMILES) | Percent Effect
1 | CC(C)Cc1noc(CN2CCCN(C(=O)c3cccc(Cl)c3)CC2)n1 | -52.16%
2 | Cc1ccccc1N1CCN(C(=O)c2cscn2)C(C)C1 (configuration not stated) | 6.365%
3 | Cn1[nH]c(C2CC2)c(-c2ccc3c(c2)OCO3)c1=N | -0.9629%
4 | COc1cc(NC(=O)C2CC(=O)N(c3cccc(F)c3)C2)ncn1 (configuration not stated) | -6.208%
5 | COCC1CN(S(=O)(=O)c2cccs2)Cc2ncnn2C1 (configuration not stated) | -4.986%
6 | Cc1ccccc1CC(C)(C)NC(=O)c1cccc(OCC(N)=O)c1 | -9.051%
7 | NC(=O)c1ccc(OCC(=O)NC2CCc3c(F)cccc32)cc1 (configuration not stated) | -9.741%
8 | CCCc1cc(=O)[nH]c2nnc(SCC(=O)OC)n12 | 10.3%
9 | CC(C)c1nnc(NCc2ccsc2)o1 | -7.753%
10 | CC1CCN(c2ncc3c(n2)CN(c2ccc4c(c2)OCO4)C3=O)CC1 | -9.746%
11 | CNS(=O)(=O)c1ccc(C(=O)N2CCCC(n3cccn3)C2)cc1 (configuration not stated) | -7.031%
12 | CCCn1nc2c(cc1=O)CN(CCS(C)(=O)=O)CC2 | 0.2637%
13 | Cc1cc(NC(=O)CNC(C)(C)c2nc(C)c(C)s2)no1 | -14.55%
14 | CCC(CC)c1nnc(NC(=O)NC(C)Cn2cccn2)s1 (configuration not stated) | 102.8%
15 | O=S(=O)(c1ccc(Cl)cc1)N1CCN(CCCn2ccnc2)CC1 | -9.759%
16 | CCc1c(C)nc(N)nc1NCCSCc1[nH]cnc1C | -21.58%
17 | O=C(O)C(F)(F)F.O=C(c1ccco1)N1CCO[C@@H]2CN(Cc3nccs3)CC[C@@H]2C1 | 104%
18 | Cc1cnn(CC2CN(CCN3CCCC3=O)CCO2)c1 (configuration not stated) | -2.569%
19 | Cc1ccc2c(c1)OCCCC2NC1CCN(C)CC1 (configuration not stated) | 11.04%

Row | Structure (SMILES) | Percent Effect
20 | CCc1[nH]c2ccc(CNc3cncc(C(=O)N(C)C)n3)cc2c1C | 5.05%
21 | Cc1cc(C(=O)NCC(=O)NC(c2ncccc2C)C(C)C)c(C)o1 (configuration not stated) | -6.286%
22 | O=C(NCCC(O)c1cccs1)c1ccco1 (configuration not stated) | -4.816%
23 | O=C(NC1CCCN(c2ccccc2F)C1)c1ccon1 (configuration not stated) | 18.57%
24 | Cc1nnc([C@H]2C[C@H]3OCC[C@H]3N(S(=O)(=O)N(C)C)C2)o1 | -11.67%
25 | Cn1cccc1-c1cc(C(=O)N2CCCCC2c2ccc(F)cc2)[nH]n1 (configuration not stated) | 6.407%
26 | O=C1NCCN1CCNCC1(O)CCCN(CCC2CCCCC2)C1=O (configuration not stated) | -3.271%
27 | Cc1cc(-c2cnc(NC3CC3)nc2-c2ccoc2C)on1 | 65.28%
28 | c1ccc(O[C@H]2COCCN(Cc3cccc4c3OCO4)C2)cc1 | -7.306%
29 | COc1cc(F)c(S(=O)(=O)N2c3ncccc3NC(=O)C2C)cc1OC (configuration not stated) | -16.51%
30 | COCCN1C(=O)CC[C@]12CC[C@@H](NC(=O)c1cc(C)on1)CC2 | -11.81%
31 | CCOc1ccccc1N1CCN(CC2(O)CCCNC2)CC1 (configuration not stated) | -13.46%
32 | O=C(O)C(F)(F)F.O=C(c1ccncc1)N1CCOC2(CCCN(c3nncs3)C2)C1 (configuration not stated) | 123%
33 | CS(=O)(=O)N[C@@H]1CN(Cc2ccccc2)C[C@H]1O | 118.1%
34 | CC(NC(=O)N1CCC(CC(N)=O)CC1)c1csc2ccccc12 (configuration not stated) | -9.558%
35 | CC(C)NC(=O)NCc1cc(-c2cccc(Cl)c2)nn1C | 128.3%
36 | Cl.O=C(CN1CCC[C@@H]1C(=O)O)NCCOc1cccc(C(F)(F)F)c1 | -3.641%
37 | CSC(C)C(=O)NCCC(=O)N1CCN(c2ccccn2)CC1 (configuration not stated) | 112.5%
38 | CC(=O)NCC(=O)N1Cc2cc(-c3cc[nH]n3)ccc2C1c1cnco1 (configuration not stated) | -23.15%

Row | Structure (SMILES) | Percent Effect
39 | O=S(=O)(Cc1ccccc1F)Cc1nnnn1C1CC1 | 106.9%
40 | N#Cc1ccc(N2CCN(c3ccc4nncn4n3)CC2)nc1 | -1.975%
41 | O=S(=O)(CC1CCOCC1)NCc1ncc(-c2ccccc2)o1 | -9.674%
42 | CCOCC1CN(Cc2ccoc2)Cc2ncn(CC3CC3)c21 (configuration not stated) | -9.148%
43 | COCc1nc(C(=O)N2CCCC(n3ccnc3C)C2)cs1 (configuration not stated) | 95.68%
44 | Cc1cnn(C2CN(CC(O)COCc3ccc4c(c3)OCO4)C2)c1 (configuration not stated) | -34.94%
45 | CC1CCN(C(=O)Cn2cc(I)cn2)CC1 | 2.364%
46 | COc1cc(CN2CCCC2)ccc1Oc1ncccc1C(F)(F)F | 26.33%
47 | COCC(=O)NCC[C@H]1CC(C)(C)Oc2ccc(OC)cc21 | 109.1%
48 | Cc1nc(C)c(C)c(N2CCC3(CCOC3)C2)n1 (configuration not stated) | 0.7248%
49 | CC(C)Cn1cncc1CNC(=O)c1cccc(-n2cnnc2)c1 | 1.824%
50 | Cc1ccc(S(=O)(=O)N2CCC(c3n[nH]cc3C(=O)N(C)C)CC2)cc1 | 124.5%
51 | CCOCc1cnc2n1CCN(C(=O)c1cn(C)c3ccccc13)C2C (configuration not stated) | 101.9%
52 | CN(Cc1cccnc1)CC1CN(C(=O)C2CC2)Cc2nccn2C1.O=C(O)C(F)(F)F.O=C(O)C(F)(F)F (configuration not stated) | -3.173%
53 | CCCn1nnnc1CSc1nccn1CC | -2.029%
54 | O=S(=O)(c1cccs1)N1CCCCC1c1ccn[nH]1 (configuration not stated) | 120.2%
55 | CC(C)N(CC(N)=O)Cc1csc(-c2ncccn2)n1 | 8.567%
56 | COc1ccc(NC(=O)C(C)(C)C)cc1OCc1cccnc1 | -1.901%
57 | O=C(NCCNc1ccccn1)NC1CCCC1 | 1.673%

— ChEMBL document CHEMBL3988442, “University of Dundee, Small-Polar-MMV Screening Library” (2021)
